# Measured values from publication PMC7862700, “An all-to-all approach to the identification of sequence-specific readers for epigenetic DNA modifications on cytosine”.
# Tests used:
# Assay in all cases: DAPPL (digital affinity profiling via proximity ligation, sequencing); 10 mM Tris-HCl pH 7.5, 50 mM NaCl, 1 mM DTT, 4% glycerol, room temperature, 30 min; GST-TFs on glutathione beads, 16-mer random dsDNA library, 0.1% formaldehyde crosslink after washing; high values mean tight binding
# Conditions in all cases: protein: recombinant; tags: N-terminal GST; dsDNA, one strand shown
# FLI1 = biological target: T1, FLI1 (Homo sapiens, UniProt Q01543 1-452)
# T1 sequence: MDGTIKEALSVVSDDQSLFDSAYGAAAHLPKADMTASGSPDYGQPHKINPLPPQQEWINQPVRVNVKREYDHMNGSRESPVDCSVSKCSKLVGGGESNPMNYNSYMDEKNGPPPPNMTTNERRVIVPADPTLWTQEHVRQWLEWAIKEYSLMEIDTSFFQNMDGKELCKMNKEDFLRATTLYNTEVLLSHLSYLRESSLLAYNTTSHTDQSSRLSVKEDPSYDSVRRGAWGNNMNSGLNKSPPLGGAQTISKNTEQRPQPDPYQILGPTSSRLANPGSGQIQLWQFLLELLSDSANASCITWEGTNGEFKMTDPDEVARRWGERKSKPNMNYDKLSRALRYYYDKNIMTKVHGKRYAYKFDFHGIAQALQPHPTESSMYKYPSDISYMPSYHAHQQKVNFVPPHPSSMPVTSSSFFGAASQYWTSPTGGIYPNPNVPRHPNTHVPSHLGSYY
# Summary of the method: (§1)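 Beads coated with glutathione captured GST-fused human transcription factors that had been expressed in yeast, and the factors were then given DNA barcodes and pooled with a tag-only sample. The pools were incubated with 200 nmole of a random double-stranded 16-mer DNA library in Tris/NaCl/DTT/glycerol buffer for 30 min at room temperature, washed, crosslinked with 0.1% formaldehyde and proximity-ligated with BsaI/T4 ligase at 37 °C for 1 h. PCR amplification and Illumina NextSeq500 sequencing came last. Binding signal is each hexamer's read frequency for a factor divided by its frequency for the tag-only sample.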
# ELK1 = biological target: T2, ELK1 (Homo sapiens, UniProt P19419 1-428)
# T2 sequence: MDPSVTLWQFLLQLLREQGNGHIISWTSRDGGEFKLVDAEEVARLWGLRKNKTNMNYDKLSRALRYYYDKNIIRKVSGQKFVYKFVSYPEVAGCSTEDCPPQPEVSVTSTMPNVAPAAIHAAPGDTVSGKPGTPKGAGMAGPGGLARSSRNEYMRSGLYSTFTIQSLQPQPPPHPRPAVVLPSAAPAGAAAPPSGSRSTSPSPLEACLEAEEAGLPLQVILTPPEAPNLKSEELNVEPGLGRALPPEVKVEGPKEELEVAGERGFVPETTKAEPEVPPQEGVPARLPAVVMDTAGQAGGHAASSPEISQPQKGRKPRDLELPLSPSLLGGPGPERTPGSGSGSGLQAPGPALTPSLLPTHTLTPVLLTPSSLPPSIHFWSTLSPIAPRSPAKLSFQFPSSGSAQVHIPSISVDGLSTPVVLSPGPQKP
# Summary of the method: as §1
# GABPA = biological target: T3, GABPA (Homo sapiens, UniProt Q06546 1-454)
# T3 sequence: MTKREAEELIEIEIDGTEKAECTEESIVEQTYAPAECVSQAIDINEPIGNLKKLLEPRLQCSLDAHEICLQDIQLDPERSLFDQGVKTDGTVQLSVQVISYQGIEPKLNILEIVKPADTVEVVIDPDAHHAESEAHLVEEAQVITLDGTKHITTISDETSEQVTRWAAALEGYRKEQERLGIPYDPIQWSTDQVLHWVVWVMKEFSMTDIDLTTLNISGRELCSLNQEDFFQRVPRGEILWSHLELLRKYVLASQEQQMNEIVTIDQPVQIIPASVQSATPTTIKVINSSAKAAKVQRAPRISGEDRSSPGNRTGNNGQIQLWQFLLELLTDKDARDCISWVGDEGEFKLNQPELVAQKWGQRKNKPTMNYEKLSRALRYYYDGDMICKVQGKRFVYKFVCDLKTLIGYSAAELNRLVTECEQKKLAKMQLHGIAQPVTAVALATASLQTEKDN
# Summary of the method: as §1
# ERG = biological target: T4, ERG (Homo sapiens, UniProt P11308 1-479)
# T4 sequence: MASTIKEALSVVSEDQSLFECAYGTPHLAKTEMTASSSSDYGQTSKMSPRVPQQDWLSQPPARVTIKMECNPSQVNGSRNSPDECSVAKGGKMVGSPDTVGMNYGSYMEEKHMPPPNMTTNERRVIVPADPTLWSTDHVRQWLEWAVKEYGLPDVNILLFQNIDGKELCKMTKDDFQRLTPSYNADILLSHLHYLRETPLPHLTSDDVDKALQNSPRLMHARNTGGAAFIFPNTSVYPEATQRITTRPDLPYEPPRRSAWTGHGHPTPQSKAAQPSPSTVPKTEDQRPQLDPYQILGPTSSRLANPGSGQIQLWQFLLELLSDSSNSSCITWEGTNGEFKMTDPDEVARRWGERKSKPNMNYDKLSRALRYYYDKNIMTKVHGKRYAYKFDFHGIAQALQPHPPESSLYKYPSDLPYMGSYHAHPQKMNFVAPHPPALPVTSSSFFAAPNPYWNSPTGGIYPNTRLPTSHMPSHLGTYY
# Summary of the method: as §1
# ELF1 = ELF1 (Homo sapiens, UniProt P32519 1-619)
# Summary of the method: as §1
# EHF = biological target: T5, EHF (Homo sapiens, UniProt Q9NZC4 1-300)
# T5 sequence: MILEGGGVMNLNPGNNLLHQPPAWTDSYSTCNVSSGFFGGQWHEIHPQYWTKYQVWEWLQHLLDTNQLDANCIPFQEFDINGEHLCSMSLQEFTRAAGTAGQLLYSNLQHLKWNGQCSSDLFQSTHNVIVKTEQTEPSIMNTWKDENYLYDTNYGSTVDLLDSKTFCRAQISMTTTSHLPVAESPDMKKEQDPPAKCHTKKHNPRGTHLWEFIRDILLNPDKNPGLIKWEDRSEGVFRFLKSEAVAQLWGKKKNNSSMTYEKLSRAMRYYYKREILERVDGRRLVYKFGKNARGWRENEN
# Summary of the method: as §1
# SPI1 = SPI1 (Homo sapiens, UniProt P17947 1-270)
# Summary of the method: as §1
# SPIB = SPIB (Homo sapiens, UniProt Q01892 1-262)
# Summary of the method: as §1
# ELK3 = biological target: T6, ELK3 (Homo sapiens, UniProt P41970 1-407)
# T6 sequence: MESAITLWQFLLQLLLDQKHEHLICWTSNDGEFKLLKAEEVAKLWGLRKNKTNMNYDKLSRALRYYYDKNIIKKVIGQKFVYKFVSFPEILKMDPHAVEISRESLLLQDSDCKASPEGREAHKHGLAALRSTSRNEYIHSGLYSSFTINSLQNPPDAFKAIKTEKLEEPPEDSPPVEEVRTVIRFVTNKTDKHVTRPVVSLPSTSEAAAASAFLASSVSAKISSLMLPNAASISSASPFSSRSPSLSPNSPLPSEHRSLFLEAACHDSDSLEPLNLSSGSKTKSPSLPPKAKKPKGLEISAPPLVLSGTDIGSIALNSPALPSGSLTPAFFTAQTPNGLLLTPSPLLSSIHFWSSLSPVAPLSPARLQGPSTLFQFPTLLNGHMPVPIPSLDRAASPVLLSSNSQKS
# Summary of the method: as §1
# FEV = biological target: T7, FEV (Homo sapiens, UniProt Q99581 1-238)
# T7 sequence: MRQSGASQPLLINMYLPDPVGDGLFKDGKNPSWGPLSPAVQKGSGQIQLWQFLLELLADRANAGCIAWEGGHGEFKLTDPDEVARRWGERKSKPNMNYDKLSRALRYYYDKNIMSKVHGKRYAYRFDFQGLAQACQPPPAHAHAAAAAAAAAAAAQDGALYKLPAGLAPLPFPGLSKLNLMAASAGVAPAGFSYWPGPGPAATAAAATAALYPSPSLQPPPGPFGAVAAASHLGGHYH
# Summary of the method: as §1
# ETV5 = ETV5 (Homo sapiens, UniProt P41161 1-510)
# Summary of the method: as §1
# SPIC = biological target: T8, SPIC (Homo sapiens, UniProt Q8N5J4 1-248)
# T8 sequence: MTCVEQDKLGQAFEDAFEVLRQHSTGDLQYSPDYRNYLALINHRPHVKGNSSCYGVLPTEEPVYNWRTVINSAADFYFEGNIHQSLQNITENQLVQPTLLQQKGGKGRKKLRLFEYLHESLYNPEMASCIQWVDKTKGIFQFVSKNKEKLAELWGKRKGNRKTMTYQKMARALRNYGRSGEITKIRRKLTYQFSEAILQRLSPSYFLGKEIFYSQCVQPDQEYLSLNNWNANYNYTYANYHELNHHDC
# Summary of the method: as §1
# ELF4 = ELF4 (Homo sapiens, UniProt Q99607 1-663)
# Summary of the method: as §1
# ELK4 = biological target: T9, ELK4 (Homo sapiens, UniProt P28324-2 1-405)
# T9 sequence: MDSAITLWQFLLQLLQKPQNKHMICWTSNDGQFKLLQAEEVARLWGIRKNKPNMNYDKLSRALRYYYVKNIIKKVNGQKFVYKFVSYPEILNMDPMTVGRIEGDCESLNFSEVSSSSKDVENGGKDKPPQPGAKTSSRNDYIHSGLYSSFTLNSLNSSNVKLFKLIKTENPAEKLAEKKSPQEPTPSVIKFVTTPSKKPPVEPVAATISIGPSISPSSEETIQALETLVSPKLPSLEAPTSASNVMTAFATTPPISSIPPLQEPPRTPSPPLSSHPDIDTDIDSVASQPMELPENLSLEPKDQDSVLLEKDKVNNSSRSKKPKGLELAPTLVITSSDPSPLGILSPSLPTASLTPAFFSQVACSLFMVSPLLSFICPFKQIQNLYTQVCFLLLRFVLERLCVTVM
# Summary of the method: as §1
# ETV2 = biological target: T10, ETV2 (Homo sapiens, UniProt O00321 1-342)
# T10 sequence: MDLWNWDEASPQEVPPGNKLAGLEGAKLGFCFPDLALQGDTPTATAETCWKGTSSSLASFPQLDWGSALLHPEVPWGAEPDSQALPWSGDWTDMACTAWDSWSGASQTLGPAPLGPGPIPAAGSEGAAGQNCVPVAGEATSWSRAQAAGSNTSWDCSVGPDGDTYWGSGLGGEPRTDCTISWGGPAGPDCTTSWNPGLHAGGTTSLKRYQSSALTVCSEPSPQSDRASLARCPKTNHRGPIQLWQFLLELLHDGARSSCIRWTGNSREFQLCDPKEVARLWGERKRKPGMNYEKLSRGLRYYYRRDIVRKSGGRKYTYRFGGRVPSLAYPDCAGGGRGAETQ
# Summary of the method: as §1
# ELF3 = biological target: T11, ELF3 (Homo sapiens, UniProt P78545 1-371)
# T11 sequence: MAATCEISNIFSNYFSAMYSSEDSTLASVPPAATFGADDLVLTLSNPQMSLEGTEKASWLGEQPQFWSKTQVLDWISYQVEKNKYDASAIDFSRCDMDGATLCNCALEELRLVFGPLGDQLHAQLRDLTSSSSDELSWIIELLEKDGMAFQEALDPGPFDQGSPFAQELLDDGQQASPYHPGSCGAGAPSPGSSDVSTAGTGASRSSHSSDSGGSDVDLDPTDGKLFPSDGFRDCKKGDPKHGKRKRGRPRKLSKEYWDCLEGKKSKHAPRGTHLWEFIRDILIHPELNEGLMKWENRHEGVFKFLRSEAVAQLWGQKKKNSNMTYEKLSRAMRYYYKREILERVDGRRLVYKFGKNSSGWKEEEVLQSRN
# Summary of the method: as §1
# ETV1 = ETV1 (Homo sapiens, UniProt P50549 1-477)
# Summary of the method: as §1
# SPIB, sequence (Q01892 whole entry): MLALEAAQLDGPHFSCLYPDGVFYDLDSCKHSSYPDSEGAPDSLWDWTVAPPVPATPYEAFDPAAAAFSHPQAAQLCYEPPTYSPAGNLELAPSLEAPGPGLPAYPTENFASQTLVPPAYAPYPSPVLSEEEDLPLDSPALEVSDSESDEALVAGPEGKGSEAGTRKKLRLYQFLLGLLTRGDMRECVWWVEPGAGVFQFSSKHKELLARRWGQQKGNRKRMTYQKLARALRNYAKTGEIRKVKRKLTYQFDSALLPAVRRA
# ETV1, sequence (P50549 whole entry): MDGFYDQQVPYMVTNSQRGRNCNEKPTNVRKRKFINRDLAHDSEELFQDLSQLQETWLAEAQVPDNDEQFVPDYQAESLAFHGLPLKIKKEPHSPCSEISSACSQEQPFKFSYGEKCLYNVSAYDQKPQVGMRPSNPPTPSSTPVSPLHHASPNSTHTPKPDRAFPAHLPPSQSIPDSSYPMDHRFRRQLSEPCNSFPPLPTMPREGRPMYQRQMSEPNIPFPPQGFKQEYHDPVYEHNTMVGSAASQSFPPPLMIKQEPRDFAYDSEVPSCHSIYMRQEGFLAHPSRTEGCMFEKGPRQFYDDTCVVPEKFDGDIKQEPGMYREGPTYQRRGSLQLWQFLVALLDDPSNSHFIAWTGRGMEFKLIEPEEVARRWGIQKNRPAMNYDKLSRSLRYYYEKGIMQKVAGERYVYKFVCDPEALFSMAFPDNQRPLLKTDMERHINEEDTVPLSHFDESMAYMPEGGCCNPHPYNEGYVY
# ELF1, sequence (P32519 whole entry): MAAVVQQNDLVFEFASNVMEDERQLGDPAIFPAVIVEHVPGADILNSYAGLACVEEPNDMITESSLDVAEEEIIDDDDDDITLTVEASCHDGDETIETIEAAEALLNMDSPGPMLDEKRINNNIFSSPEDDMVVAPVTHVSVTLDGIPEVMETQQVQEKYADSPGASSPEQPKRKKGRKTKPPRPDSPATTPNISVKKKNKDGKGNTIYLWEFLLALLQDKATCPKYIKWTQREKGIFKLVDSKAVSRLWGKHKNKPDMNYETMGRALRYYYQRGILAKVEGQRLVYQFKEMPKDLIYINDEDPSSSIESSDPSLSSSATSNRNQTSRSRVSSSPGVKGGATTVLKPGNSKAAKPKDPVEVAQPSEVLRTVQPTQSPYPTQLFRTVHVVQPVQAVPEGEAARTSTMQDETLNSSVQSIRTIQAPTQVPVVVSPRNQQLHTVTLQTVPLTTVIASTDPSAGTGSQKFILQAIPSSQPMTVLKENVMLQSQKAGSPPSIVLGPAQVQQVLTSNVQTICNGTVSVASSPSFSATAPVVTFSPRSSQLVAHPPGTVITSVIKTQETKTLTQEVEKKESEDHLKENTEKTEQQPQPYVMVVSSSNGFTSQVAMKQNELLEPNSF
# ELF4, sequence (Q99607 whole entry): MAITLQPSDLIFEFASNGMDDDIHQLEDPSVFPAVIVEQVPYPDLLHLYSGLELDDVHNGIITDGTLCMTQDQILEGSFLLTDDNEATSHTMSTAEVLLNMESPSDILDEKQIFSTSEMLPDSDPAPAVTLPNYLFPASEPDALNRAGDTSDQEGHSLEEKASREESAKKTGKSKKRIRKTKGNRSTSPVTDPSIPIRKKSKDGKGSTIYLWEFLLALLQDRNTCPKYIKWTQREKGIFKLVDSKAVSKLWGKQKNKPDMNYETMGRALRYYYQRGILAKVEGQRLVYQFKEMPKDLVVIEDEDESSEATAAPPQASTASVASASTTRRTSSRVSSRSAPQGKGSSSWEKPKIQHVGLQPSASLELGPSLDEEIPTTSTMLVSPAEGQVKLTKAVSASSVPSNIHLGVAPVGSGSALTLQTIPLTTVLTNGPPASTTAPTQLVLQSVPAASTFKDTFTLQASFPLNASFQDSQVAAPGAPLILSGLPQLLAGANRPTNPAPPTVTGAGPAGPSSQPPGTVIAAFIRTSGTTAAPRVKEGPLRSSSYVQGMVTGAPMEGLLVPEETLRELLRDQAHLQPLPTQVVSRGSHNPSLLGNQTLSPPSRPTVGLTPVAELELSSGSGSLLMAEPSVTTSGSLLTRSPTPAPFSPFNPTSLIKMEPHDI
# ETV5, sequence (P41161 whole entry): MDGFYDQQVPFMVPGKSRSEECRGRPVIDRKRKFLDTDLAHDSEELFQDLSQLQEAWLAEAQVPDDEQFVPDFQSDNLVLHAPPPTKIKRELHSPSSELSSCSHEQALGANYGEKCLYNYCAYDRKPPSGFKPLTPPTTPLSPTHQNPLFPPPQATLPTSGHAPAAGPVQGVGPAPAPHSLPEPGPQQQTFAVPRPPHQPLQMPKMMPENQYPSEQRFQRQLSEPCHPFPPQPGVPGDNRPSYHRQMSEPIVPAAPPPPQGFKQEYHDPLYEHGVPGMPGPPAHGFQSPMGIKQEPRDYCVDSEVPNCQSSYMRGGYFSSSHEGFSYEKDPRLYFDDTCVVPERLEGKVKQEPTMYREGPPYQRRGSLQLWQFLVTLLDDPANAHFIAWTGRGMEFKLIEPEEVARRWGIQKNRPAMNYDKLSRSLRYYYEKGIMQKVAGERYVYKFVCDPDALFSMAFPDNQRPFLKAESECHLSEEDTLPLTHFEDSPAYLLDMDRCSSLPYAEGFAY
sequence,measurement,setting,value
TCCGCG,binding signal,FLI1,"1.25 fold enrichment (6-mer frequency, TF over GST control)"
same,binding signal,ELK1,"1.27 fold enrichment (6-mer frequency, TF over GST control)"
same,binding signal,GABPA,"1.03 fold enrichment (6-mer frequency, TF over GST control)"
same,binding signal,ERG,"1.41 fold enrichment (6-mer frequency, TF over GST control)"
same,binding signal,ELF1,"1.2 fold enrichment (6-mer frequency, TF over GST control)"
same,binding signal,EHF,"1.23 fold enrichment (6-mer frequency, TF over GST control)"
same,binding signal,SPI1,"1.3 fold enrichment (6-mer frequency, TF over GST control)"
same,binding signal,SPIB,"1.36 fold enrichment (6-mer frequency, TF over GST control)"
same,binding signal,ELK3,"1.14 fold enrichment (6-mer frequency, TF over GST control)"
same,binding signal,FEV,"1.2 fold enrichment (6-mer frequency, TF over GST control)"
same,binding signal,ETV5,"1.33 fold enrichment (6-mer frequency, TF over GST control)"
same,binding signal,SPIC,"1.18 fold enrichment (6-mer frequency, TF over GST control)"
same,binding signal,ELF4,"1.23 fold enrichment (6-mer frequency, TF over GST control)"
same,binding signal,ELK4,"1.32 fold enrichment (6-mer frequency, TF over GST control)"
same,binding signal,ETV2,"1.32 fold enrichment (6-mer frequency, TF over GST control)"
same,binding signal,ELF3,"1.08 fold enrichment (6-mer frequency, TF over GST control)"
same,binding signal,ETV1,"1.33 fold enrichment (6-mer frequency, TF over GST control)"
